Common to all, as to assay: RNA Bind-n-Seq (nitrocellulose filter binding and sequencing); miR-122 guide loaded in AGO2; 60 min incubation; 30 mM Tris pH 8.0, 100 mM potassium acetate, 2 mM magnesium acetate, 0.5 mM TCEP, 0.005% NP-40, 0.01 mg/ml yeast tRNA; 3 nM AGO2-miR-122, 100 nM RNA library; 60; high values mean tight binding
What all share (conditions): protein: recombinant; tags: His6 (N-terminal, pFastBac HTA)

One test deals with AGO2 L192P (Homo sapiens, UniProt Q9UKV8 1-859, L192P;S387D;S824A;S828D;S831D;S834A). An outline of the steps: (§1)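 His-tagged AGO2 was expressed in Sf9 insect cells by baculovirus, loaded with a synthetic guide RNA, and purified by Ni-NTA and a biotinylated capture oligo. Bound RNA was extracted, reverse-transcribed, barcode-amplified and Illumina-sequenced. Fold enrichment is each sequence's read fraction divided by its input-library read fraction.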
Sequence of AGO2 L192P (Q9UKV8 whole entry L192P/S387D/S824A/S828D/S831D/S834A): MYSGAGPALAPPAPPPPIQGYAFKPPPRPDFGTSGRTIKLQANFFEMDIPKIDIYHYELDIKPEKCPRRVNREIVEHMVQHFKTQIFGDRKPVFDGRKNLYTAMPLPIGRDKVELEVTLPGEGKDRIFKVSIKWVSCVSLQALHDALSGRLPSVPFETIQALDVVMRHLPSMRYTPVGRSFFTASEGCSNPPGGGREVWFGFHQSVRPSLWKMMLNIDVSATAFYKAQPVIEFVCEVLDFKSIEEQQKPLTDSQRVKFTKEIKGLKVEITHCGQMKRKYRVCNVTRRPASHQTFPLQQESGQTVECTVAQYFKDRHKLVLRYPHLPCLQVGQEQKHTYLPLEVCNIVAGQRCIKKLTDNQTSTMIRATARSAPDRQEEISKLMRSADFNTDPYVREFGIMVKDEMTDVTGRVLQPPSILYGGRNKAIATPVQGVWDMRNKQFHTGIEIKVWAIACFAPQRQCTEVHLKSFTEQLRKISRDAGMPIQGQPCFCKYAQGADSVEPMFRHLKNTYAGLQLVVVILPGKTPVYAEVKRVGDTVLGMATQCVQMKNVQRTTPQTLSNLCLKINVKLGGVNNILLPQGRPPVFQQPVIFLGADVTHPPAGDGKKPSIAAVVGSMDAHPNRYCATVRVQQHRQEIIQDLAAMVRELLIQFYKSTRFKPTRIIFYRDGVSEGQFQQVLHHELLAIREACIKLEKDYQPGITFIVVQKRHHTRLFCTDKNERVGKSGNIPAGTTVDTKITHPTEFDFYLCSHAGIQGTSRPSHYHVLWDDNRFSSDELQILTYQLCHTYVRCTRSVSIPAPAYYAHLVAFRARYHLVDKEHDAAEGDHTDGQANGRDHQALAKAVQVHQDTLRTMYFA

The target of another test is AGO2 A367P (Homo sapiens, UniProt Q9UKV8 1-859, A367P;S387D;S824A;S828D;S831D;S834A). Put shortly:
as §1

In another test the target is AGO2 T357M (Homo sapiens, UniProt Q9UKV8 1-859, T357M;S387D;S824A;S828D;S831D;S834A). An outline of the steps: as §1
Sequence of AGO2 T357M (Q9UKV8 whole entry T357M/S387D/S824A/S828D/S831D/S834A): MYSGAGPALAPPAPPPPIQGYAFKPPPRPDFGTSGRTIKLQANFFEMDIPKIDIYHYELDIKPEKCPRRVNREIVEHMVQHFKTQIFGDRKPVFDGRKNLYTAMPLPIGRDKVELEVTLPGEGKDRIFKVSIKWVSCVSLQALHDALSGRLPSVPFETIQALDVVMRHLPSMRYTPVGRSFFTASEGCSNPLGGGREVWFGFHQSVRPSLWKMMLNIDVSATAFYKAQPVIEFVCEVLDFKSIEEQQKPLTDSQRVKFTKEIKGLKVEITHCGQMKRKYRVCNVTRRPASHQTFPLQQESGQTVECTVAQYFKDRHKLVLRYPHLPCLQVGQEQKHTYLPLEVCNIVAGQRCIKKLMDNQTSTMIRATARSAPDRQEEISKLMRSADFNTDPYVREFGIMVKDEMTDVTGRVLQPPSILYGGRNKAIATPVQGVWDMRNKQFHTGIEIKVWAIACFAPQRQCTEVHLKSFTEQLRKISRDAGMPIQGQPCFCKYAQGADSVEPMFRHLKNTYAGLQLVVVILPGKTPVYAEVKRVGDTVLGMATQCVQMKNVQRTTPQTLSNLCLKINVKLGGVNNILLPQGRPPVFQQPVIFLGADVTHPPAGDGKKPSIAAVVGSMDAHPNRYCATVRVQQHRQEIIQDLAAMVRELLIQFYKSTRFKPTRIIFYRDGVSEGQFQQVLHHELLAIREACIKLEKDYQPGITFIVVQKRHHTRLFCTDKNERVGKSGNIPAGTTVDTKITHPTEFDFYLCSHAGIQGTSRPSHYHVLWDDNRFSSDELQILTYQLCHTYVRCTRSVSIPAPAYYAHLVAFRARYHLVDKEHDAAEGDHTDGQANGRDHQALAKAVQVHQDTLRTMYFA

Sequence of AGO2 A367P (Q9UKV8 whole entry A367P/S387D/S824A/S828D/S831D/S834A): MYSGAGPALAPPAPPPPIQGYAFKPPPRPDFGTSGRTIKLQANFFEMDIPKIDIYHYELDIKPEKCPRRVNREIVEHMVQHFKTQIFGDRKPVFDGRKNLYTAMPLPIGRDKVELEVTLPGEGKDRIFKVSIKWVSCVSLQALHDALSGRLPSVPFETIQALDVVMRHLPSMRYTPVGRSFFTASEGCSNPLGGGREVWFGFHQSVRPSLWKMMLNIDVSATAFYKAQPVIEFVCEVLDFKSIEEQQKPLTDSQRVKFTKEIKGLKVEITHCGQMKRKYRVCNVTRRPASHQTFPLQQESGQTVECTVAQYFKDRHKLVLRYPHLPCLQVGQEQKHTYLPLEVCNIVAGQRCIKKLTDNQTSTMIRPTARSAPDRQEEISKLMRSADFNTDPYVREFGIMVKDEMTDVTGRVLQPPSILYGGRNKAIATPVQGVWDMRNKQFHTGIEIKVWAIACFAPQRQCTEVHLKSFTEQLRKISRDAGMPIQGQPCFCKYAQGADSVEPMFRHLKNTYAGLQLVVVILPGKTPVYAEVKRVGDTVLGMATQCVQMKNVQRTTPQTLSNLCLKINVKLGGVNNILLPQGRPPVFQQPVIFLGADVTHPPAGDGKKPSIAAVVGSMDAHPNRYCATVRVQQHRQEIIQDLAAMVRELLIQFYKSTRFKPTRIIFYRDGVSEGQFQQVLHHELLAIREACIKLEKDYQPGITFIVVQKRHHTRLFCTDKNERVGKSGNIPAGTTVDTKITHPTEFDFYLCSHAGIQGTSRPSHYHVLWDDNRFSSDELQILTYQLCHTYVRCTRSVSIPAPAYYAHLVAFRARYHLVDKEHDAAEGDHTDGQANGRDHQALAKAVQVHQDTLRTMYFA

B1: GTATCCCG (ssRNA)
RNA 1: GAGUUCUACAGUCCGACGAUCCCAACGUAUCCCGCACCUGGAAUUCUCGGGUGCCAA
RNA 2: UGGAGUGUGACAAUGGUGUUUG
DNA 1: GATCGTCGGACTGTAGAACTC
DNA 2: TTGGCACCCGAGAATTCCA
modifications: constant regions annealed to DNA blockers; guide miR-122 5' phosphate
For B1, the results for the binding signal with AGO2 L192P, in the test with AGO2 A367P and with AGO2 T357M were 0.354 fold enrichment over input, 0.122 fold enrichment over input and 0.399 fold enrichment over input, respectively.

B2: ACGCCCCG (ssRNA)
RNA 1: GAGUUCUACAGUCCGACGAUCCCAACACGCCCCGCACCUGGAAUUCUCGGGUGCCAA
RNA 2: UGGAGUGUGACAAUGGUGUUUG
DNA 1: GATCGTCGGACTGTAGAACTC
DNA 2: TTGGCACCCGAGAATTCCA
modifications: constant regions annealed to DNA blockers; guide miR-122 5' phosphate
Regarding B2, the binding signal in the test with AGO2 L192P was 0.391 fold enrichment over input; with AGO2 A367P, 0.155 fold enrichment over input; with AGO2 T357M, 0.524 fold enrichment over input.

B3: GCATCCTG (ssRNA)
RNA 1: GAGUUCUACAGUCCGACGAUCCCAACGCAUCCUGCACCUGGAAUUCUCGGGUGCCAA
RNA 2: UGGAGUGUGACAAUGGUGUUUG
DNA 1: GATCGTCGGACTGTAGAACTC
DNA 2: TTGGCACCCGAGAATTCCA
modifications: constant regions annealed to DNA blockers; guide miR-122 5' phosphate
On to B3, for which the values for the binding signal in the test with AGO2 L192P, with AGO2 A367P and with AGO2 T357M were 0.336 fold enrichment over input, 0.13 fold enrichment over input and 0.437 fold enrichment over input, respectively.

B4: GTACCTTA (ssRNA)
RNA 1: GAGUUCUACAGUCCGACGAUCCCAACGUACCUUACACCUGGAAUUCUCGGGUGCCAA
RNA 2: UGGAGUGUGACAAUGGUGUUUG
DNA 1: GATCGTCGGACTGTAGAACTC
DNA 2: TTGGCACCCGAGAATTCCA
modifications: constant regions annealed to DNA blockers; guide miR-122 5' phosphate
Regarding B4, the results for the binding signal with AGO2 L192P, in the test with AGO2 A367P and in the test with AGO2 T357M were 0.445 fold enrichment over input, 0.167 fold enrichment over input and 0.599 fold enrichment over input, respectively.

B5: GTATCTCG (ssRNA)
RNA 1: GAGUUCUACAGUCCGACGAUCCCAACGUAUCUCGCACCUGGAAUUCUCGGGUGCCAA
RNA 2: UGGAGUGUGACAAUGGUGUUUG
DNA 1: GATCGTCGGACTGTAGAACTC
DNA 2: TTGGCACCCGAGAATTCCA
modifications: constant regions annealed to DNA blockers; guide miR-122 5' phosphate
Consider B5, for which the values for the binding signal with AGO2 L192P, with AGO2 A367P and with AGO2 T357M were 0.333 fold enrichment over input, 0.128 fold enrichment over input and 0.424 fold enrichment over input, respectively.

B6: GCGTTTTG (ssRNA)
RNA 1: GAGUUCUACAGUCCGACGAUCCCAACGCGUUUUGCACCUGGAAUUCUCGGGUGCCAA
RNA 2: UGGAGUGUGACAAUGGUGUUUG
DNA 1: GATCGTCGGACTGTAGAACTC
DNA 2: TTGGCACCCGAGAATTCCA
modifications: constant regions annealed to DNA blockers; guide miR-122 5' phosphate
As for B6, the binding signal is 0.362 fold enrichment over input with AGO2 L192P, 0.136 fold enrichment over input in the test with AGO2 A367P and 0.536 fold enrichment over input with AGO2 T357M.

B7: GCGTCTCG (ssRNA)
RNA 1: GAGUUCUACAGUCCGACGAUCCCAACGCGUCUCGCACCUGGAAUUCUCGGGUGCCAA
RNA 2: UGGAGUGUGACAAUGGUGUUUG
DNA 1: GATCGTCGGACTGTAGAACTC
DNA 2: TTGGCACCCGAGAATTCCA
modifications: constant regions annealed to DNA blockers; guide miR-122 5' phosphate
Take B7: the results for the binding signal in the test with AGO2 L192P, with AGO2 A367P and in the test with AGO2 T357M were 0.345 fold enrichment over input, 0.138 fold enrichment over input and 0.498 fold enrichment over input, respectively.

B8: GTGTTCCG (ssRNA)
RNA 1: GAGUUCUACAGUCCGACGAUCCCAACGUGUUCCGCACCUGGAAUUCUCGGGUGCCAA
RNA 2: UGGAGUGUGACAAUGGUGUUUG
DNA 1: GATCGTCGGACTGTAGAACTC
DNA 2: TTGGCACCCGAGAATTCCA
modifications: constant regions annealed to DNA blockers; guide miR-122 5' phosphate
Turning to B8, the figures for the binding signal with AGO2 L192P, with AGO2 A367P and with AGO2 T357M were 0.408 fold enrichment over input, 0.144 fold enrichment over input and 0.544 fold enrichment over input, respectively.

B9: ATGCCCTG (ssRNA)
RNA 1: GAGUUCUACAGUCCGACGAUCCCAACAUGCCCUGCACCUGGAAUUCUCGGGUGCCAA
RNA 2: UGGAGUGUGACAAUGGUGUUUG
DNA 1: GATCGTCGGACTGTAGAACTC
DNA 2: TTGGCACCCGAGAATTCCA
modifications: constant regions annealed to DNA blockers; guide miR-122 5' phosphate
As for B9, the binding signal with AGO2 L192P is 0.377 fold enrichment over input; with AGO2 A367P it was 0.137 fold enrichment over input; with AGO2 T357M, 0.463 fold enrichment over input.

B10: ATATTTCG (ssRNA)
RNA 1: GAGUUCUACAGUCCGACGAUCCCAACAUAUUUCGCACCUGGAAUUCUCGGGUGCCAA
RNA 2: UGGAGUGUGACAAUGGUGUUUG
DNA 1: GATCGTCGGACTGTAGAACTC
DNA 2: TTGGCACCCGAGAATTCCA
modifications: constant regions annealed to DNA blockers; guide miR-122 5' phosphate
Consider B10, for which the binding signal in the test with AGO2 L192P was 0.414 fold enrichment over input; in the test with AGO2 A367P, 0.135 fold enrichment over input; with AGO2 T357M it was 0.6 fold enrichment over input.

B11: ACATCTCG (ssRNA)
RNA 1: GAGUUCUACAGUCCGACGAUCCCAACACAUCUCGCACCUGGAAUUCUCGGGUGCCAA
RNA 2: UGGAGUGUGACAAUGGUGUUUG
DNA 1: GATCGTCGGACTGTAGAACTC
DNA 2: TTGGCACCCGAGAATTCCA
modifications: constant regions annealed to DNA blockers; guide miR-122 5' phosphate
As to B11, the binding signal with AGO2 L192P was 0.347 fold enrichment over input; with AGO2 A367P, 0.134 fold enrichment over input; with AGO2 T357M, 0.37 fold enrichment over input.
